VACV E9 pol inh – vaccinia E9 polymerase processive synthesis inhibitors, primary screen, biochemical, absorbance. in vitro processive DNA synthesis, absorbance read-out; active compounds read low. normalized absorbance, % (test concentration not listed). hit rate 0.94% among 46,000. AID 493162, 2011; in the data active = normalized absorbance mostly below about 85%, no sharp cut-off; inactive = mostly above about 86%
* hit, by the source's call. This is one part of a sample in which hits are shown more often than they occur.

SMILES	VACV E9 pol inh
Cc1nn(-c2ccccc2)c2sc(C(=O)O)cc12	98
O=C(c1ccc2c(c1)N(Cc1ccc(F)cc1)CCS2)N1CCCCC1	89
O=C1/C(=C/c2ccco2)CC/C1=C\c1ccco1	24*
COc1ccc(OCC(O)CNC(=O)c2ccc(OC(F)(F)F)cc2)cc1 (stereo unspecified)	100
Cc1oc(-c2ccc(Cl)cc2)nc1CN1CCC(C(=O)NC2CCCC2)CC1	99
CN(C(=O)c1cc(-c2cccs2)nc2ccccc12)c1ccccc1	107
CCc1ccccc1Nc1cc(C(=O)NCCN2CCCCCC2)c2ccccc2n1	99
Cc1c(C)n(Cc2ccccc2)c2ccc(C(=O)OCCN3CCOCC3)cc12	98
CC(C)(C)C(=O)Nc1ccc(C(C)(C)C)cc1	102
COc1ccc(N=Cc2cn(-c3ccc(OC)cc3)cc2C=Nc2ccc(OC)cc2)cc1	68
CC1(C)C=C(NCC2CCCO2)CC(=O)C1 (stereo unspecified)	100
CC(C)(C)C(=O)COC(=O)c1cc(-c2ccccc2)nc2ccccc12	100
NC(=O)c1ccccc1N=c1cc(-c2ccccc2)oc2ccc(Cl)cc12	100
CCc1cc2c(=O)c(-c3ccc4c(c3)OCO4)coc2cc1O	82*
COc1ccc2nc(SC(=O)c3ccccc3)nc(C)c2c1	100
CN(C(=O)C1CCCCC1)c1nc(-c2ccc(Cl)s2)cs1	110
O=c1cc(-c2ccc(O)cc2)oc2cc(O)cc(O)c12	85*
Clc1ccc2oc(-c3ccccc3)cc(=NCCCN3CCOCC3)c2c1	44*
CC1CCCCN1C(=O)CSc1ccc2ccccc2c1 (stereo unspecified)	73*
O=C(NCC1CCCO1)Nc1ccc(Cl)cc1 (stereo unspecified)	80
CC(C)N(C(=O)Cn1ccc(=N)c2ccccc21)C(C)C	100
CC1CCN(CCC(=O)Nc2ccc3c(c2)OCO3)CC1	98
C[n+]1ccc(/C=C/c2ccccc2O)c2ccccc21	100
CCOc1cc(/C=C2\SC(=S)NC2=O)cc(Cl)c1OC(=O)c1ccc(OC)cc1	100
CCC(C(=O)O)n1nc(C)c2sc3ccccc3c2c1=O (stereo unspecified)	102
CC(C)Nc1ccc(Nc2ccccc2)cc1	96

From PubChem BioAssay
